# Reference: PubChem BioAssay (Tox21)
# Records with an inconclusive call do not appear. Entries that show only a call come without a potency. Calls of active or inactive are those of the source. The call rests on the fitted dose curve; in most records, active means well fitted cell-killing curve with a large enough effect in the repeat runs; inconclusive means weak or mixed curves; inactive means flat fitted curve, though single readings scatter.
# Test: qHTS RealTime-Glo MT Cell Viability Assay in HepG2 cells - 32 hour (AID 1224877); further: nearly all actives have a fitted effect of over 55% in size
# Conditions: RealTime-Glo luminescence; series mostly up to 76.8 µM
# Source text: U.S. Tox21 Program National Center for Advancing Translational Sciences [NCATS] NIH Chemical Genomics Center [NCGC] U.S. Environmental Protection Agency [EPA] National Institutes of Environmental Health Sciences [NIEHS] National Toxicology Program [NTP] U.S. Food and Drug Administration [FDA] Tox21 Assay Overview: Measure of cell viability is critical in the cell-base assay. Analysis of cell viability is necessary for the characterization of cell responses to cytotoxic drugs and environmental stress. A RealTime-Glo MT Cell Viability Assay to monitor cell viability in real time of continues cell culture during 40 hours of compound treatment was used to screen Tox21 10K library compounds in HepG2 cells. The RealTime-Glo MT Cell Viability Assay is a nonlytic, homogeneous, bioluminescent method to measure cell viability in real time using a simple, plate-based method. The assay involves adding NanoLuc luciferase and a cell-permeant prosubstrate to cells in culture. Viable cells reduce the proprietary prosubstrate to generate a substrate for NanoLuc luciferase. This substrate diffuses from cells into the surrounding culture medium, where it is rapidly used by the NanoLuc Enzyme to produce a luminescent signal. The signal correlates with the number of viable cells, making the assay well suited for cytotoxicity studies.
# Tox21 Assay Protocol Summary: The mixture of HepG2 cell suspension and reagents were dispensed at 600cells/6 ul/well in 1536-well tissue culture treated black solid bottom plates using a Multidrop dispenser. After the assay plates were incubated at a 37 C/5% CO2 incubator for 5 hours, 23 nL of compounds dissolved in DMSO, positive and negative controls was transferred to the assay plate by a pintool work station. The plates were incubated at 37 C for 40 hours. The luminescence intensity were measured at 0h, 8h, 16h, 24h, 32h and 40h time points using ViewLux plate reader during compound treatment.
# Potency means the concentration at half of the fitted maximal effect.
SMILES,Potency,"activity change, negative = cytotoxic"
O=C(CCCCCCCCC#CI)Oc1ccccc1,4.77 µM (active),
CC1=CC(O)CC(C)(C)C1 (stereo not given),inactive,
Cc1c(C(=O)NN2CCCCC2)nn(-c2ccc(Cl)cc2Cl)c1-c1ccc(Cl)cc1,inactive,
CC#N,inactive,
Cc1ccnc2ccccc12,inactive,
CCOC(=O)c1ccccc1OC,inactive,
C[N+]1(C)CCC(=C(c2ccccc2)c2ccccc2)CC1,inactive,
COC(=O)c1cc(S(N)(=O)=O)ccc1OC,inactive,
CCCCC(CC)COC(=O)COc1ccc(Cl)cc1C (stereo not given),inactive,
CC(C)CCCC(=O)O,inactive,
CCC1(C)CC(=O)NC1=O (stereo not given),inactive,
NC(=O)Nc1ccc(Cl)cc1,inactive,
NC(=O)Nc1ccc(Cl)c(Cl)c1,inactive,
OC(CCCN1CCCCC1)(c1ccccc1)c1ccccc1,inactive,
CCC(C)(C)C1CCC(O)CC1 (stereo not given),inactive,
O=C(O)c1snc(Cl)c1Cl,inactive,
[O]=[Bi],,5.58% [at 6.97 µM] (inactive)
O=C(O)Cc1ccc(-c2ccccc2)cc1,inactive,
CO[C@@]12[C@H](COC(N)=O)C3=C(C(=O)C(C)=C(N)C3=O)N1C[C@@H]1N[C@@H]12,5.35 µM (active),
CCn1cc(C(=O)O)c(=O)c2cc(F)c(N3CCNCC3)nc21,inactive,

SMILES,Potency,"activity change, negative = cytotoxic"
O=S(=O)(c1ccccc1)c1ccc(Cl)cc1,inactive,
CC(=O)Nc1ccccc1C,inactive,
OCC1CC=CCC1 (stereo not given),inactive,
COc1cc2[nH]c(=O)[nH]c(=O)c2cc1OC,inactive,
CCOC(=O)/C=C/C(=O)O,inactive,
Nc1nc(Cl)nc2c1ncn2[C@@H]1O[C@H](CO)[C@@H](O)[C@@H]1F,inactive,
CCCCCCCC/C=C\CCCCCCCC(=O)OC(CO)CO,inactive,
ON(Cc1ccccc1)Cc1ccccc1,inactive,
CC(N)CN (stereo not given),inactive,
CC(C)OCC1CO1 (stereo not given),inactive,
CCCCC/C(=C\c1ccccc1)CO,inactive,
COC(OC)(C(=O)c1ccccc1)c1ccccc1,inactive,
c1ccc(COCc2ccccc2)cc1,inactive,
CCOC(=O)c1ccccc1C,inactive,
O=C(/C=C/c1ccccc1)OCCCc1ccccc1,inactive,
CC1(C)C2=CCCC(C)(C)[C@]23CC[C@H]1C3,inactive,
CC(C)(C)C(=O)C(Oc1ccc(Cl)cc1)n1ccnc1 (stereo not given),inactive,
O=C(CCCN1CCN(c2ccc(F)cc2)CC1)NC1c2ccccc2CSc2ccccc21 (stereo not given),23.9 µM (active),
Oc1cc(O)c(Cl)cc1Cl,inactive,
CCCCN(CCCC)C(=S)SSC(=S)N(CCCC)CCCC,inactive,
